Assay results reported in PubChem BioAssay AID504797 (The Scripps Research Institute Molecular Screening Center, 2011).
The list shows a part of the results. Activity calls are given as the source filed them. Rule as the data show it: active = activation above about 19%; inactive = the rest. Residues, ends and D or L forms follow the SMILES beside them.

These compounds were tested against cAMP-dependent protein kinase type II-beta regulatory subunit (Homo sapiens) (UniProt P31323) (assay: activators of PKA-R2B holoenzyme, confirmation, biochemical, fluorescence polarization, human (AID 504797)). Conditions: PKA-R2B complex, at 11.4 µM, stronger effect = higher value.
Sequence of cAMP-dependent protein kinase type II-beta regulatory subunit (Homo sapiens) (P31323 whole entry, looked up): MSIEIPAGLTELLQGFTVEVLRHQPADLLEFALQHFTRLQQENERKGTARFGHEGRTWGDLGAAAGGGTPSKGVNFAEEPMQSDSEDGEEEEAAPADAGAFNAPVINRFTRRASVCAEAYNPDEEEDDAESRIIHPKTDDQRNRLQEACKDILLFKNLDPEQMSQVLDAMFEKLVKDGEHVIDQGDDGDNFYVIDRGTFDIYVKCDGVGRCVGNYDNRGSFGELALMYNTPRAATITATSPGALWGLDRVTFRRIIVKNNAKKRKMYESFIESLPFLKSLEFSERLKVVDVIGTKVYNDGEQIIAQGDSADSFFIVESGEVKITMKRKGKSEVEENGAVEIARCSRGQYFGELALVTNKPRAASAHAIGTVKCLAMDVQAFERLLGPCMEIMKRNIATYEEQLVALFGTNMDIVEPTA
With N#Cc1ccccc1CN1C(=O)S/C(=C/c2cccn2-c2cccc(C(=O)O)c2)C1=O the activation was 19.4% (active). CC(C)(C)c1nnc(N/N=C/c2ccc(O)cc2)n(N)c1=O was tested, and the activation was 3.54% (inactive). For O=C(CCCN1C(=O)c2cccc3cccc(c23)C1=O)N1CCN(Cc2ccc3c(c2)OCO3)CC1, the activation was -2.59% (inactive). For COc1ccc([N+](=O)[O-])cc1C1NN=C(c2cccc3ccccc23)S1 (stereo not drawn), the activation was 1.59% (inactive). With COc1ccc(C/C(C)=N/NC(=O)c2ccncc2)cc1 the activation was 0.21% (inactive). For CC(C)(C)c1ccc(C(=O)N2CCC(C(=O)N3CCCCC3)CC2)cc1, the activation was -0.14% (inactive). For O=C(CNC(=O)c1ccccc1)NCC(=O)OCC(=O)c1ccccc1 (HELM PEPTIDE1{[O=C(c1ccccc1)[*:2]].G.G.[O=C(CO[*:1])c1ccccc1]}$$$$V2.0), the activation was 3.61% (inactive). For O=S(=O)(NCCNS(=O)(=O)c1ccccc1)c1ccccc1, the activation was 4.44% (inactive). In the case of CCCC(=O)Nc1ncnc2c1ncn2[C@@H]1O[C@@H]2OP(=O)(O)OC[C@H]2[C@H]1OC(=O)CCC, the activation is reported as 36.6% (active). With O=C(O)C1=C(C(=O)O)C2CCC1C2 the activation was -0.5% (inactive). With O=C(CN(C(=O)CCC(=O)Nc1nccs1)c1ccc(F)cc1)NCc1ccc2c(c1)OCO2 the activation was 3.19% (inactive). With COc1ccc(CC(NC(C)=O)C(=O)NC2CCN(C(=O)c3ccc(Cl)cc3)CC2)cc1 (stereo not drawn) the activation was 2.1% (inactive). COc1cccc(Nc2nnc(SCC(=O)N3CC(C)OC(C)C3)s2)c1 (stereo not drawn) was tested, and the activation was 1.96% (inactive).
